# Values joined by “and” are separate entries in the source; they are usually repeats but may differ in a detail not shown here. Identical values can stand only once. Active and inactive are the calls of the source.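 Rule for the calls, unless noted: active = compounds lowering colon cancer cell viability after pretreatment blocking the GSK3B kinase; inactive = the rest.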
# What was measured:
# [1] = compounds altering viability of human ES cells (AID 493140; call rule not given here;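 note: cells exposed to compounds for four days before counting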); details: human embryonic stem cell survival screen; stronger effect = higher value
# [2] = P. berghei load reduction in hepatocytes – cell-based, HepG2, luciferase luminescence, HepG2 viability, primary screen (AID 624349; in the data active = parasite load remaining mostly below about 12%, no sharp cut-off; inactive = mostly above about 10%;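 note: 100% = mean of DMSO negative control wells on the same plate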); details: P. berghei liver stage in HepG2, luciferase luminescence, concentration not given here; parasite load remaining: stronger effect = lower value; viability: measured here: HepG2 viability without parasites
# [3] = Wnt pathway potentiators raising nuclear beta-catenin – imaging, WNT3A-conditioned medium, mouse C2C12, NPC library, primary screen (AID 1117326; in the data active = nuclear beta-catenin stimulation mostly above about 4.2%, no sharp cut-off; inactive = mostly below about 10%); details: stronger effect = higher value
# [4] = stimulators of insulin release from INS-1E, primary screen, cell-based, 5 mM glucose, NPC library (AID 1117329;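 active = compound raises insulin release from rat beta cells at 5 mM glucose, no numeric limit stated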); details: rat INS-1E insulin secretion, at 10 µM, stronger effect = higher value
# [5] = growth inhibition of GSK3B-pretreated HCT116 cells – cell-based, CellTiter-Glo, 0.2 to 20 µM (AID 1117336); details: HCT116 viability after GSK3B inhibitor, at 20 µM, stronger effect = higher value
# [6] = inhibition of endothelial tube formation, primary screen, imaging, VEGF stimulated, CD31 staining, tube area, NPC library (AID 1117340;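 active = compound that reduces growth-factor-driven endothelial tube area in a mixed cell culture, no cutoff stated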); details: VEGF-stimulated ADSC/ECFC co-culture, at 10 µM, stronger effect = higher value
# [7] = GLP1 release stimulators, primary, NCI-H716, NPC library (AID 1117341;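 active = compound raises GLP1 secretion from the human gut endocrine cells, with no numeric limit stated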); details: NCI-H716 cells, at 10 µM, stronger effect = higher value
# [8] = HCT116 colon cancer cell growth inhibition, primary screen, CellTiter-Glo luminescence, NPC library (AID 1117342;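 active = compounds that lower survival of HCT116 colon cancer cells in the luminescence readout, no numeric limit stated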); details: at 20 µM (top of the series)
# [9] = reduced SW480 viability measured with CellTiter-Glo, NPC library, primary (AID 1117343;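 active = compounds that lower viability of the colon cancer cells in the luminescence readout, with no numeric limit stated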); details: CellTiter-Glo luminescence; at 20 µM (top of the series) unless noted
# [10] = NPC library primary testing for decreased DLD-1 cell viability via CellTiter-Glo (AID 1117346;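 active = compounds that lower survival of DLD-1 colon cancer cells in the luminescence readout, no cutoff given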); details: DLD-1 viability, CellTiter-Glo luminescence; at 20 µM (top of the series)
# [11] = EMT-state selective cytotoxicity in co-culture – imaging, PC-3E GFP, TEM4-18 mCherry, primary screen (AID 1345086;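 active = compounds killing one labelled cell type while sparing the other, by normalised counts and ratio limits, not self-fluorescent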;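 for all read-outs here: cells exposed to compound for 72 h before imaging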;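 for red/green cell ratio (normalised): normalised mesenchymal count divided by normalised epithelial count so high means epithelial killing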); details: PC-3E GFP / TEM4-18 mCherry co-culture, imaging cell counts, at 1 µM; for red/green cell ratio (normalised): actives lie on both sides, counts scaled to control wells, 1 = unselective
# [12] = viability loss with induced miR-34 in A549 – imaging, A549 dox-inducible miR-34, nuclei and caspase counts, primary screen (AID 1347080;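 active = compounds whose cell count with miR-34 switched on is under 0.7 times the count with it off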); details: A549 miR-34 inducible, Hoechst nuclei count, 48 h
# [13] = MELAS cybrid and Rieske KO viability enhancers – cell-based, MELAS cybrids, Rieske KO mouse fibroblasts, CellTiter-Glo, primary screen (AID 1508586;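 active = mean z-score across replicates of 1.96 or higher in either the MELAS or the Rieske mutant cell line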;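 note: z relative to plate mean and SD of compound and empty wells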); details: low glucose
# [14] = target: NAD(+) hydrolase SARM1 (Homo sapiens) (UniProt Q6SZW1); assay: blocking NAD cleavage by SARM1 SAM-TIR – cell lysate, NAD-Glo luminescence (AID 1508614;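 active = compound whose remaining NAD level is above about 45 nM, limit read from the data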;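 note: higher remaining NAD means stronger inhibition of SARM1 NADase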); details: SAM-TIR HEK293T lysate NADase, at 1 µM, stronger effect = higher value
# NAD(+) hydrolase SARM1 (Homo sapiens), sequence (Q6SZW1 whole entry, looked up): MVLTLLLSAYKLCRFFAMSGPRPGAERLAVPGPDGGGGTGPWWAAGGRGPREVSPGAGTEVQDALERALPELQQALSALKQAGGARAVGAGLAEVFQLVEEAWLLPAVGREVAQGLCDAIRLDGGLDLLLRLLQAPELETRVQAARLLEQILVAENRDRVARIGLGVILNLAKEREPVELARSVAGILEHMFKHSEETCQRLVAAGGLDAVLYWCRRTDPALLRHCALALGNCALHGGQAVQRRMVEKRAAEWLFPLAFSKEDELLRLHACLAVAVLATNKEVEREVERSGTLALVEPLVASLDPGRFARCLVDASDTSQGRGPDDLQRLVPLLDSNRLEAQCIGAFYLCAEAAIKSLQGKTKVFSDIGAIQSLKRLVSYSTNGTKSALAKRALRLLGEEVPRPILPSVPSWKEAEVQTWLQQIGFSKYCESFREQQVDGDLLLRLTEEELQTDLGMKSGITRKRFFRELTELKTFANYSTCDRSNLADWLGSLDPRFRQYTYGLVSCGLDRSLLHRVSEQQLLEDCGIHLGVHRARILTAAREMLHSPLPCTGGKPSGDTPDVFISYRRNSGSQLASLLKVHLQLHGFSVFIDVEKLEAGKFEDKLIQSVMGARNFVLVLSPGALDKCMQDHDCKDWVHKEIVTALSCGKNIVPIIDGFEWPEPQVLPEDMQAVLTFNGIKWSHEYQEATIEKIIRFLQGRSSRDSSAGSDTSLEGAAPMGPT
# [15] = measured here: epithelial PC-3E GFP cell survival
# [16] = measured here: mesenchymal TEM4-18 mCherry cell survival
# [17] = stronger effect = lower value, cell number ratio, induced over uninduced
# [18] = measured here: relative caspase fold change +Dox/-Dox
# [19] = measured here: total cells with miR-34 induction, stronger effect = lower value
# [20] = measured here: total cells without miR-34 induction
# [21] = MELAS cybrid survival, CellTiter-Glo 48 h, stronger effect = higher value
# [22] = Rieske KO mouse fibroblast survival, CellTiter-Glo 72 h
structure (smiles),measurement,setting,value
Cc1cc2c(cc1S(N)(=O)=O)S(=O)(=O)CCC2,survival,[1],26.1 (inactive)
same,parasite load remaining,[2],38.3% (inactive) and 103% (inactive)
same,viability,[2],50.2% and 93.9%
same,nuclear beta-catenin stimulation,[3]; at 10 µM,-0.4% (inactive)
same,nuclear beta-catenin stimulation,"[3]; stimulation, at 2 µM",1%
same,insulin secretion stimulation,[4],1.4% (inactive)
same,viability decrease,[5],-10.3% (inactive)
same,tube area decrease,[6],3.5% (inactive)
same,GLP1 secretion stimulation,[7],-0.7% (inactive)
same,inhibition of viability,[8],-0.03% (inactive)
same,viability decrease (inhibition),[9],3.2% (inactive)
same,viability decrease (inhibition),[10],-1.8% (inactive)
same,red/green cell ratio (normalised),[11],0.91 (inactive)
same,normalised cell number,[11]; [15],0.86
same,normalised cell number,[11]; [16],0.78
same,fold change,[12]; [17],0.932 (inactive)
same,fold change,[12]; [18],1.01
same,cell count,[12]; [19],8570
same,cell count,[12]; [20],9200
same,z-score,[13]; [21],-0.881 (inactive)
same,z-score,[13]; [22],0.124
same,remaining NAD,[14],10 nM (inactive)
CC1(O)CCC(C(C)(C)O)CC1 (centres undefined),nuclear beta-catenin stimulation,[3]; at 10 µM,-0.3% (inactive)
same,nuclear beta-catenin stimulation,"[3]; stimulation, at 2 µM",1.1%
same,insulin secretion stimulation,[4],1.4% (inactive)
same,viability decrease,[5],-1.3% (inactive)
same,tube area decrease,[6],2.4% (inactive)
same,GLP1 secretion stimulation,[7],-5.3% (inactive)
same,inhibition of viability,[8],1.1% (inactive)
same,viability decrease (inhibition),[9],5.7% (inactive)
same,viability decrease (inhibition),[10],-8.9% (inactive)
same,red/green cell ratio (normalised),[11],1.09 (inactive)
same,normalised cell number,[11]; [15],0.89
same,normalised cell number,[11]; [16],0.97
same,fold change,[12]; [17],0.976 (inactive)
same,fold change,[12]; [18],0.869
same,cell count,[12]; [19],8640
same,cell count,[12]; [20],8850
same,remaining NAD,[14],10 nM (inactive)
C[C@H](O)C(=O)Nc1c(I)c(C(=O)NC(CO)CO)c(I)c(C(=O)NC(CO)CO)c1I,survival,[1],3.75 (inactive)
same,parasite load remaining,[2],99% (inactive)
same,viability,[2],105%
same,nuclear beta-catenin stimulation,[3]; at 10 µM,-2.7% (inactive)
same,nuclear beta-catenin stimulation,"[3]; stimulation, at 2 µM",2.4%
same,insulin secretion stimulation,[4],3.4% (inactive)
same,viability decrease,[5],0.8% (inactive)
same,tube area decrease,[6],-18.2% (inactive)
same,GLP1 secretion stimulation,[7],0.1% (inactive)
same,inhibition of viability,[8],-1.3% (inactive)
same,viability decrease (inhibition),[9],15% (inactive)
same,viability decrease (inhibition),[10],-3.1% (inactive)
same,red/green cell ratio (normalised),[11],1.21 (inactive)
same,normalised cell number,[11]; [15],0.98
same,normalised cell number,[11]; [16],1.18
same,fold change,[12]; [17],0.849 (inactive)
same,fold change,[12]; [18],2.22
same,cell count,[12]; [19],8600
same,cell count,[12]; [20],10100
same,z-score,[13]; [21],-0.551 (inactive)
same,z-score,[13]; [22],-0.888
O=c1[nH]c(=O)c2ccccc2o1,nuclear beta-catenin stimulation,[3]; at 10 µM,0.9% (inactive)
same,nuclear beta-catenin stimulation,"[3]; stimulation, at 2 µM",0.3%
same,insulin secretion stimulation,[4],-1.9% (inactive)
same,viability decrease,[5],-6.75% (inactive)
same,tube area decrease,[6],10.2% (inactive)
same,GLP1 secretion stimulation,[7],0.9% (inactive)
same,inhibition of viability,[8],-33.3% (inactive)
same,viability decrease (inhibition),[9],102% (active)
same,viability decrease (inhibition),[10],-5.5% (inactive)
same,red/green cell ratio (normalised),[11],0.79 (inactive)
same,normalised cell number,[11]; [15],1.11
same,normalised cell number,[11]; [16],0.88
same,fold change,[12]; [17],0.86 (inactive)
same,fold change,[12]; [18],0.838
same,cell count,[12]; [19],8540
same,cell count,[12]; [20],9930
same,remaining NAD,[14],10 nM (inactive)
S=C=Nc1ccc(N=C=S)cc1,nuclear beta-catenin stimulation,[3]; at 10 µM,16.4% (inactive)
same,nuclear beta-catenin stimulation,"[3]; stimulation, at 2 µM",-0.1%
same,insulin secretion stimulation,[4],3.2% (inactive)
same,viability decrease,[5],77.2% (active)
same,tube area decrease,[6],100% (active)
same,GLP1 secretion stimulation,[7],-3.9% (inactive)
same,inhibition of viability,[8],57% (active)
same,viability decrease (inhibition),[9],73.5% (active)
same,viability decrease (inhibition),[10],81.3% (active)
same,red/green cell ratio (normalised),[11],0.76 (inactive)
same,normalised cell number,[11]; [15],1.12
same,normalised cell number,[11]; [16],0.86
same,fold change,[12]; [17],0.826 (inactive)
same,fold change,[12]; [18],1.4
same,cell count,[12]; [19],7160
same,cell count,[12]; [20],8680
same,remaining NAD,[14],10 nM (inactive)
O=S(=O)(O)c1cc(I)c(O)c2ncccc12,nuclear beta-catenin stimulation,[3]; at 10 µM,-0.8% (inactive)
same,nuclear beta-catenin stimulation,"[3]; stimulation, at 2 µM",-0.5%
same,insulin secretion stimulation,[4],-0.3% (inactive)
same,viability decrease,[5],62.2% (active)
same,tube area decrease,[6],-5.5% (inactive)
same,GLP1 secretion stimulation,[7],-2.6% (inactive)
same,inhibition of viability,[8],41% (inactive)
same,viability decrease (inhibition),[9],77.9% (active)
same,viability decrease (inhibition),[10],53.4% (active)
same,red/green cell ratio (normalised),[11],1 (inactive)
same,normalised cell number,[11]; [15],1.1
same,normalised cell number,[11]; [16],1.11
same,fold change,[12]; [17],1.07 (inactive)
same,fold change,[12]; [18],0.778
same,cell count,[12]; [19],5970
same,cell count,[12]; [20],5570
same,remaining NAD,[14],10 nM (inactive)
COc1cc(/C=C/C(N)=O)cc(OC)c1OC,nuclear beta-catenin stimulation,[3]; at 10 µM,1.1% (inactive)
same,nuclear beta-catenin stimulation,"[3]; stimulation, at 2 µM",0.6%
same,insulin secretion stimulation,[4],0.8% (inactive)
same,viability decrease,[5],-4.6% (inactive)
same,tube area decrease,[6],11.9% (inactive)
same,GLP1 secretion stimulation,[7],0.1% (inactive)
same,inhibition of viability,[8],-6% (inactive)
same,viability decrease (inhibition),[9],6.6% (inactive)
same,viability decrease (inhibition),[10],4.6% (inactive)
same,red/green cell ratio (normalised),[11],0.8 (inactive)
same,normalised cell number,[11]; [15],1.28
same,normalised cell number,[11]; [16],1.03
same,fold change,[12]; [17],0.933 (inactive)
same,fold change,[12]; [18],0.864
same,cell count,[12]; [19],8570
same,cell count,[12]; [20],9180
same,remaining NAD,[14],10 nM (inactive)
CCCCC(CC)COc1ccc(-c2nc(-c3ccc(OC)cc3)nc(-c3ccc(OCC(CC)CCCC)cc3O)n2)c(O)c1 (centres undefined),nuclear beta-catenin stimulation,[3]; at 10 µM,-1% (inactive)
same,nuclear beta-catenin stimulation,"[3]; stimulation, at 2 µM",2%
same,insulin secretion stimulation,[4],0.7% (inactive)
same,viability decrease,[5],4.7% (inactive)
same,tube area decrease,[6],2.9% (inactive)
same,GLP1 secretion stimulation,[7],-2.3% (inactive)
same,inhibition of viability,[8],-5.3% (inactive)
same,viability decrease (inhibition),[9],-1.3% (active)
same,viability decrease (inhibition),[10],-8.3% (inactive)
same,red/green cell ratio (normalised),[11],0.89 (inactive)
same,normalised cell number,[11]; [15],1.25
same,normalised cell number,[11]; [16],1.12
same,fold change,[12]; [17],0.959 (inactive)
same,fold change,[12]; [18],0.849
same,cell count,[12]; [19],9430
same,cell count,[12]; [20],9840
same,remaining NAD,[14],10 nM (inactive)
CN1C(=O)CC(C)(c2ccccc2)C1=O (centres undefined),nuclear beta-catenin stimulation,[3]; at 10 µM,2.5% (inactive)
same,nuclear beta-catenin stimulation,"[3]; stimulation, at 2 µM",2%
same,insulin secretion stimulation,[4],-0.7% (inactive)
same,viability decrease,[5],-2.5% (inactive)
same,tube area decrease,[6],-16.2% (inactive)
same,GLP1 secretion stimulation,[7],2.6% (inactive)
same,inhibition of viability,[8],8.7% (inactive)
same,viability decrease (inhibition),[9],19.6% (inactive)
same,viability decrease (inhibition),[10],-5.25% (inactive)
same,red/green cell ratio (normalised),[11],1.03 (inactive)
same,normalised cell number,[11]; [15],0.99
same,normalised cell number,[11]; [16],1.02
same,fold change,[12]; [17],0.901 (inactive)
same,fold change,[12]; [18],0.963
same,cell count,[12]; [19],8480
same,cell count,[12]; [20],9410
same,remaining NAD,[14],10 nM (inactive)
[O-][n+]1cccc(CO)c1,nuclear beta-catenin stimulation,[3]; at 10 µM,-0.4% (inactive)
same,nuclear beta-catenin stimulation,"[3]; stimulation, at 2 µM",0.6%
same,insulin secretion stimulation,[4],2.1% (inactive)
same,viability decrease,[5],-35% (inactive)
same,tube area decrease,[6],18.7% (inactive)
same,GLP1 secretion stimulation,[7],-4.1% (inactive)
same,inhibition of viability,[8],1.43% (inactive)
same,viability decrease (inhibition),[9],-11.9% (inactive)
same,viability decrease (inhibition),[10],-6% (inactive)
same,red/green cell ratio (normalised),[11],0.9 (inactive)
same,normalised cell number,[11]; [15],1.13
same,normalised cell number,[11]; [16],1.02
same,fold change,[12]; [17],0.861 (inactive)
same,fold change,[12]; [18],0.917
same,cell count,[12]; [19],7710
same,cell count,[12]; [20],8950
same,remaining NAD,[14],10 nM (inactive)
